This is a sample that favours compounds with a hit; in the whole collection about 1.3% have one here.
SRC1 inh: SRC1 coactivator transcriptional activity inhibitors, primary screen, cell-based, luminescence; Nuclear receptor coactivator 1 (Homo sapiens), Q15788; HEK293 GAL4-SRC1 luciferase reporter; inhibition, % at 3.6 µM; actives 0.12% (n = 360,000); AID 588354, 2011;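 active = inhibition above the campaign mean plus 3 SD, with each screening campaign given its own cutoff, cut at about 60% in these data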;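 also: 0% = DMSO treated cells and 100% = gossypol at 36 µM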
LRH-1 inv ag: LRH-1 (NR5A2) inverse agonists, primary screen, cell-based, luminescence, HEK293T, StAR-luciferase reporter; LRH-1 transfected, 24 h; Nuclear receptor subfamily 5 group A member 2 (Homo sapiens), O00482; actives 0.13% (n = 360,000); inhibition, % at 3.6 µM;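 active = inhibition above the mean inhibition of all tested compounds plus 3 SD, cut at about 73% in these data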;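 also: 0% = DMSO wells and 100% = reporter-only cells lacking LRH-1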
Target sequence (O00482 whole entry, looked up): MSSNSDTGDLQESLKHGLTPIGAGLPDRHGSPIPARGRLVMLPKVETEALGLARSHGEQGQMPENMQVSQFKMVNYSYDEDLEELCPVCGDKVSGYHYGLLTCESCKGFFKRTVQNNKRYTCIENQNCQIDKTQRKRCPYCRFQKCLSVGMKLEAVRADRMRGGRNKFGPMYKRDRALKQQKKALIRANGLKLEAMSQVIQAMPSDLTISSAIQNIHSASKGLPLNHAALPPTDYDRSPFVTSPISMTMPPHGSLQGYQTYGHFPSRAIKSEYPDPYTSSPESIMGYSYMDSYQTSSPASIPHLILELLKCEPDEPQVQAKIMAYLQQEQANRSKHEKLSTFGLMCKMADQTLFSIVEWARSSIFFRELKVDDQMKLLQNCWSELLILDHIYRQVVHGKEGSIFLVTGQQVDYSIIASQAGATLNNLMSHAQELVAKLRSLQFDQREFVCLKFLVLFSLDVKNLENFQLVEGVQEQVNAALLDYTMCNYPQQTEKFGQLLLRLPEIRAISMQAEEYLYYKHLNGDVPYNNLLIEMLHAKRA
SRC2 inh: inhibition of GAL4-SRC2 driven luciferase reporter, primary screen, SRC2 inhibitor project, cell-based, luminescence; HEK293 GAL4-SRC2 luciferase reporter; inhibition, % at 9 µM; actives 0.17% (n = 370,000); AID 651957, 2012;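 active = inhibition above the mean inhibition of all tested compounds plus 3 SD, set per campaign, cut at about 52% in these data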;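 also: 0% = DMSO treated cells and 100% = cells given Gossypol at 36 µM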
Gli-Sufu antag: Gli-Sufu pathway antagonists, primary screen, luciferase luminescence, Sufu-KO-LIGHT cells, uHTS | inhibition, % at 5 µM | Sufu-KO-LIGHT fibroblasts, Gli luciferase reporter luminescence | actives 0.74% (n = 340,000);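 active = inhibition above about 55%, limit read from the data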;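 also: 0% = DMSO-treated cells and 100% = wells with medium but no cells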
NCOA3 inh: SRC3 coactivator transcriptional activity inhibitors, primary screen, cell-based, luminescence; inhibition, % at 3.6 µM; Nuclear receptor coactivator 3 (Homo sapiens), Q9Y6Q9; HEK293 GAL4-SRC3 luciferase reporter; AID 588352, 2011; actives 0.17% (n = 360,000);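 active = inhibition above a per-campaign cutoff, the mean of all compounds plus 3 SD, cut at about 60% in these data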;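 also: 0% = DMSO-treated cells and 100% = gossypol-treated cells at 36 µM; higher means less SRC3-driven luciferase light from the GAL4 reporter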
NR2F2 inh: NR2F2 transcriptional activity inhibitors, primary screen, cell-based, luciferase reporter, HEK293T, luminescence; COUP transcription factor 2 (Homo sapiens), P24468; inhibition, % at 8.6 µM; actives 0.7% (n = 370,000); HEK293T NGFI-A luciferase reporter; AID 686940, 2013;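 active = inhibition above a per-plate cutoff, mean inhibition of test wells between control levels plus 3 SD, cut at about 38% in these data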;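 also: cells cotransfected with COUP-TFII expression vector driving the NGFI-A reporter; 0% = median of COUP-TF2 test wells and 100% = reporter-only cells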
Gal4-VP16 ctr: Gal4-VP16 luciferase reporter inhibitors, counter-screen for COUP-TFII antagonist project, cell-based, luminescence, HEK293. shares compounds with NR2F2 inh. inhibition, % at 8.5 µM. actives 25% (n = 2,500). AID 687007, 2013; in the data active = inhibition above about 13%
COUP-TFII conf: NR2F2 transcriptional activity inhibitors, confirmation, cell-based, luciferase reporter, HEK293, triplicate. shares compounds with NR2F2 inh. HEK293 NGFI-A luciferase reporter, luminescence. inhibition, % at 8.5 µM. actives 45% (n = 2,500);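 active = mean inhibition over three repeats above a set limit taken from the earlier primary screen, cut at about 38% in these data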;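 also: 100% = cells given the luciferase reporter alone without the COUP-TF2 vector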
The depositor's hits bear a star; i = inactive; . = no result shown.

SMILES	SRC1 inh	LRH-1 inv ag	SRC2 inh	Gli-Sufu antag	NCOA3 inh	NR2F2 inh	Gal4-VP16 ctr	COUP-TFII conf
CC1CCc2nc(NC(=O)C3COc4ccccc4O3)sc2C1 (centres undefined)	53	29	41	-10	34	64*	18*	57*
O=C(CSc1nnc(-c2ccncc2)n1-c1ccccc1)Nc1ccc2c(c1)OCCO2	.	.	22	.	.	1	.	.
CC(=O)C1(C(=O)N2CCOCC2)CC(c2ccccc2C(F)(F)F)=NO1 (centres undefined)	.	.	-3	.	.	8	.	.
COc1ccccc1/C=N/NC(=O)c1cccc(OC(F)(F)C(F)F)c1	-18	6	-7	-12	6	13	.	.
CC(=O)N1CCN(C2=Nc3ccccc3Sc3ccccc32)CC1	.	.	12	.	.	14	.	.
CCc1nnc(NC(=O)CCC(=O)N2CCN(S(=O)(=O)c3cc(Cl)ccc3OC)CC2)s1	-8	-17	14	48	-5	-2	.	.
CC(C)(C)NCC(=Cc1ccccc1)C(=O)c1ccccc1	51	82*	68*	17	56	72*	48*	80*
CCc1ccc(C2=NN(CCC(=O)NC(C)c3ccc4c(c3)OCCO4)C(=O)CC2)cc1 (centres undefined)	11	21	9	10	14	12	.	.
CCN(CC)S(=O)(=O)c1cccc(NC(=O)COC(=O)c2[nH]c(C)c(C(C)=O)c2C)c1	45	40	21	.	41	62*	2	60*
COC(=O)C[C@H]1CC[C@H]2[C@H](COc3ccc(NS(=O)(=O)c4cccc(F)c4)cc3C(=O)N2C)O1	.	.	-15	.	.	-11	.	.
C[C@H]1Cn2nnc(-c3ccccc3)c2Cn2c3ccccc3c(=O)n21	.	.	-6	.	.	-12	.	.
COc1ccc(CN2C(=O)c3ccnn3CC2(C)c2nnnn2-c2c(C)cccc2C)cc1 (centres undefined)	.	.	3	.	.	6	.	.
COC(=O)c1cc(NC(=O)NC2CCCCN(Cc3ccc(Cl)cc3)C2=O)cc(C(=O)OC)c1 (centres undefined)	.	.	2	.	.	-16	.	.
O=C(CCCCCn1c(=S)[nH]c2ccc(N3CCOCC3)cc2c1=O)NCc1ccc2c(c1)OCO2	-19	-6	3	1	-19	-7	.	.
CCCCN(c1ccccc1)c1ncnc(N)c1[N+](=O)[O-]	61*	24	57*	-16	63*	52*	15*	31
Clc1ccc(Cn2ncc3c(N4CCCCC4)ncnc32)cc1	-5	-2	-18	3	14	2	.	.
Cc1cccc(C(=O)O/N=C(\N)c2ccccn2)c1	-21	-7	48	-6	-44	47*	-173	-111
C=CC(=O)N1C/C(=C/c2ccc(F)cc2)C(=O)/C(=C\c2ccc(F)cc2)C1	i	60	96*	12	-201	106*	86*	104*
O=C(Nc1ccc(S(=O)(=O)N2CCCC2)cc1)c1ccc(CN2CCOCC2)cc1	24	33	24	-9	29	63*	6	48*
COc1ccc(CCN2C(=O)CSC2=Nc2ccc(C(C)C)cc2)cc1OC	18	30	29	26	-1	64*	14*	62*
CCCCNC(=O)N1CCC(c2nc3ccc(Cl)cc3[nH]2)CC1	.	.	4	.	.	1	.	.
CCOc1ccccc1C(=O)Nc1cc2c(cc1N1CCCC1)n(CC)c(=O)n2CC	24	47	-3	58*	32	41*	-3	22
O=C(Nc1cccc(S(=O)(=O)N2CCCCCC2)c1)C1CCN(C(=O)c2ccc(Cl)cc2)CC1	0	-3	1	19	8	42*	-3	9
N#Cc1cccc(NCC(=O)Nc2cccc(S(=O)(=O)N3CCCCC3)c2)c1	8	-7	-15	7	10	-15	.	.
O=C(CSc1nnc(-c2cccnc2)n1-c1ccc(Cl)cc1)c1ccc2ccccc2c1	.	.	2	.	.	4	.	.
SMILES	SRC1 inh	LRH-1 inv ag	SRC2 inh	Gli-Sufu antag	NCOA3 inh	NR2F2 inh	Gal4-VP16 ctr	COUP-TFII conf
CCCC1C(=O)Nc2ccccc2N1C(=O)c1ccc(C(C)(C)C)cc1 (centres undefined)	13	30	-18	28	17	1	.	.
COc1ccc(S(=O)(=O)Nc2cc(Sc3ncn[nH]3)c(O)c3ccccc23)cc1	.	.	61*	.	.	67*	13*	20
O=C(Nc1ccc(Oc2ccccc2)cc1)c1csc(COCCO)n1	-5	25	-8	.	3	43*	-26	27
COc1ccc(CN2CCC(C(=O)Nc3ccc(Oc4ccccc4)nc3)CC2)cc1F	11	6	37	29	18	48*	-1	31
O[C@@H]1[C@@H](O)C=C2CCN3Cc4cc5c(cc4[C@H]1C23)OCO5 (some centres undefined)	75*	98*	36	69*	89*	56*	3	26
O=C(CC1C=CCC1)OCCN1CCN(C2CN(Cc3cn(Cc4ccccc4Cl)nn3)S(=O)(=O)C2)CC1 (centres undefined)	.	.	1	.	.	14	.	.
Cc1ccc(C(=O)Nc2cnc3ccccc3c2)cc1	31	21	72*	-110	33	71*	24*	48*
CC(=O)N1CCc2cc(S(=O)(=O)NCCC3=CCCCC3)ccc21	13	30	-23	41	18	47*	5	36
CC(C)(C)[C@@H]1C=C(C(=O)O)O[C@H](OCCCCO)C1	13	3	-15	-2	2	-17	.	.
COc1ccc(/C=C2/SC(=S)N(CCCC(=O)Nc3ccccc3C(=O)O)C2=O)cc1	36	23	66*	10	35	52*	43*	30
Cc1ccc(NS(=O)(=O)c2ccc(C(=O)NC3CCN(Cc4ccccc4)CC3)cc2)cc1	31	38	-1	15	21	64*	1	49*
CC(=O)Nc1c(-c2ccc(C(F)(F)F)cc2)nc2ncccn12	.	.	2	.	.	-13	.	.
COc1ccccc1N1CCN(C(=O)c2sc3nc(-c4ccc(F)cc4)cn3c2C)CC1	8	-3	17	2	18	52*	1	30

Assay outcomes from PubChem.
